Screening results from PubChem.
An excerpt weighted towards active compounds, which were near 3.9% of everything screened.
BH1578 lux ind – inducers of Vibrio cholerae quorum light production without autoinducers, primary screen, BH1578 luxS cqsA deficient, single point; activation, % at 18.7 µM; V. cholerae BH1578 lux reporter, luminescence, 6 h; hit rate 0.16% among 350,000; AID 588436, 2011; in the data active = activation mostly above about 9.7%, no sharp cut-off
GDH-TPI counter – GDH-TPI coupling enzyme inhibitors, primary screen, artefact control for M. tuberculosis FBA inhibitor project, biochemical, absorbance, full deck. AID 588335, 2011. inhibition, % at 4.8 µM. hit rate 1.2% among 360,000. GDH-TPI coupled enzyme counterscreen, NADH absorbance
Mtb FBA inh – Mtb FBA enzyme inhibitors, primary screen, biochemical, fluorescence, strain H37Rv; Fructose-bisphosphate aldolase (Mycobacterium tuberculosis (strain ATCC 25618 / H37Rv)), …; purified M. tuberculosis FBA, fluorescence read-out; inhibition, % at 1 µM; hit rate 2.3% among 360,000; AID 588726, 2011; in the data active = inhibition above about 27%
Target sequence (P9WQA3 whole entry, looked up): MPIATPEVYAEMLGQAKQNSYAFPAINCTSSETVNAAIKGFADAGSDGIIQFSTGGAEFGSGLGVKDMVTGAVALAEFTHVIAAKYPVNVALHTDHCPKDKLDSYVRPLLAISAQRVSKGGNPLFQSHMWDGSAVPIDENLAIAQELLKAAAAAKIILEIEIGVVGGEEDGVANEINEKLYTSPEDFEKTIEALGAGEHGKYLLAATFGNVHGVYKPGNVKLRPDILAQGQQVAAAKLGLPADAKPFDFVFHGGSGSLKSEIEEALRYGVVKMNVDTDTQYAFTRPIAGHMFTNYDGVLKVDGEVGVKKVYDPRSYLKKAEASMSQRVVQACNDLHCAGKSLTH
CCHF vOTU inh – CCHFV vOTU protease inhibitors, primary screen, biochemical, Pep-AMC substrate, fluorescence. Crimean-Congo hemorrhagic fever virus L polyprotein viral ovarian tumor (vOTU) protease …. inhibition, % at 11.5 µM. hit rate 0.55% among 370,000
A number is an active result; 0 = inactive; - = no result shown; + = active, no number. Cut-off read from the data, not from the text of the source, unless noted: active = inhibition above about 30%; inactive = the rest.

SMILES	BH1578 lux ind	GDH-TPI counter	Mtb FBA inh	CCHF vOTU inh
N#Cc1c(-c2ccccc2)cc2nc3ccccc3n2c1N	0	0	147.4	0
CCCOc1ccc(-c2nc(C#N)c(N3CCc4ccccc4C3)o2)cc1	0	0	0	0
CCOC(=O)c1cc2c(=O)n3ccccc3nc2n(Cc2ccco2)c1=NC(=O)c1ccccc1OCC	0	0	173	0
Cc1cccc(NC(=O)CN2C(=O)N/C(=C\c3ccc(N4CCOCC4)cc3)C2=O)c1	0	30.9	0	0
COc1ccc(NS(=O)(=O)c2ccc(C(=O)N3CCN(Cc4ccccc4)CC3)cc2)cc1	0	0	0	0
Cc1ccc(C(=O)N/C(=C/c2cccc([N+](=O)[O-])c2)C(=O)NCC2CCCO2)cc1 (centres undefined)	-	0	0	0
CCN(CC)S(=O)(=O)c1ccc(N/N=C(\C)c2ccncc2)c([N+](=O)[O-])c1	0	0	0	0
CCOC(=O)/C(=C\C=C\c1ccccc1)NC(=O)c1ccccc1	0	67	0	0
COc1cc(=O)n(C)c2cc(N(C)C)ccc12	0	33	156	0
C/C(=N\Nc1nc2ccccc2[nH]1)c1ccccn1	0	0	0	0
C=CCn1c(-c2ccncc2)n[nH]c1=S	0	0	0	0
Cc1onc(-c2ccccc2)c1C(=O)Nc1cccc(S(=O)(=O)NC2=NCCC2)c1	0	0	0	0
COc1ccc(-c2nc(C#N)c(NC(C)C)o2)cc1	0	0	190	0
COc1ccc(/C=N\n2nnc3ccccc32)cc1	0	50.6	0	0
CC(C)(C)c1cc[n+](-c2[nH]c(=O)sc2/C=N/NC([S-])=Nc2ccccc2)cc1	0	37	0	0
S=C(N/N=C/c1ccc(Cl)c(Cl)c1)Nc1ccccc1Cl	0	0	0	0
CCOC(=O)c1csc(NC(=O)c2cc3ccccc3o2)n1	0	43	0	0
Cc1cc(=O)oc2cc(NC(=O)CCCC(=O)O)ccc12	0	0	+	0
COc1ccc2sc(-c3ccc(S(C)(=O)=O)cc3)c(C(=O)NCCc3c[nH]c4ccccc34)c2c1	0	0	0	0
O=C(Nc1nccs1)C(c1ccccc1)N1CCCCC1 (centres undefined)	0	0	0	0
Cc1ccc(NC(=S)NC(NC(=O)c2ccco2)C(Cl)(Cl)Cl)cc1 (centres undefined)	0	0	0	0
Cc1oc2c(CN3CCC(C)CC3)c(O)ccc2c(=O)c1-c1ccccc1	0	0	180.9	0
CONC(=O)c1ccc(-c2cccc3nccn23)cc1	0	0	0	0
Cc1noc(NS(=O)(=O)c2ccc(NC(=O)c3nn(-c4ccc(F)cc4)ccc3=O)cc2)c1C	0	32	0	0
CCC1CCCCN1C(=O)c1cc2c(=O)n3cccc(C)c3nc2s1 (centres undefined)	0	0	0	-
SMILES	BH1578 lux ind	GDH-TPI counter	Mtb FBA inh	CCHF vOTU inh
O=C(O)C(Oc1ccc2ccccc2c1)c1ccccc1 (centres undefined)	0	0	0	0
O=C(CN1CCCCC1)Nc1nnc(-c2ccc([N+](=O)[O-])cc2)s1	0	41	0	0
O=C(Nc1nc2ccc(S(=O)(=O)N3CCCCC3)cc2s1)c1cccnc1	0	40.1	0	0
CN(C)Cc1ccccc1-c1cccc2nccn12	0	0	142	0
CCN(CC)c1ccc(-c2nn3c(-c4n[nH]c5c4CCC5)nnc3s2)cc1	0	0	39.9	0
COc1ccc(-c2nn3c(-c4n[nH]c5c4CCC5)nnc3s2)cc1	-	-	-	0
CN1c2ccccc2C(O)=C(C(=S)Nc2ccc(F)c(Cl)c2)S1(=O)=O	0	30.8	0	0
COc1ccc(/C=C/C(=O)Nc2c(C(=O)O)[nH]c3ccccc23)cc1OC	0	31	0	0
COc1ccc(/C=C/C(=O)Nc2ccc3nc4n(c(=O)c3c2)CCCC4)cc1OC	0	36	0	0
CCS(=O)(=O)NCc1csc(-c2ccccc2)n1	0	0	0	0
Cc1cccn2c(=O)c3cc(C(=O)NCc4ccccc4)c(=N)n(CCCN4CCOCC4)c3nc12	0	0	125	0
CN(/N=C/c1cccs1)c1cc(=O)n(C)c(=O)[nH]1	0	48	0	0
O=C(N[C@H](C(=O)N1CCC[C@H]1C(=O)NCCc1ccccc1Cl)c1ccccc1)c1ccco1	-	-	-	0
